# Screening data from PubChem BioAssay.
# TSHR ag: TSH receptor (human) agonism; 0.48% of 73,000 active; HEK293-CNG-TSHR cells (CNG channel as cAMP sensor), membrane potential dye, cAMP; AID 926; Potency, µM (series often up to 57.1 µM), for the others: at the top dose activation, actives largely listed as activators; P16473; active means well fitted activation curve with a large enough effect in the main read-out, with a control signal flat, not every such curve was filed as active; inconclusive means small, poorly fitted or top-dose-only effect, or a change in a side signal; inactive means no such curve, though single readings can be large or run the other way; % of control where 0% means no effect;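 further: the control signal comes from parental cells without the receptor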
# Target sequence (P16473 whole entry, looked up): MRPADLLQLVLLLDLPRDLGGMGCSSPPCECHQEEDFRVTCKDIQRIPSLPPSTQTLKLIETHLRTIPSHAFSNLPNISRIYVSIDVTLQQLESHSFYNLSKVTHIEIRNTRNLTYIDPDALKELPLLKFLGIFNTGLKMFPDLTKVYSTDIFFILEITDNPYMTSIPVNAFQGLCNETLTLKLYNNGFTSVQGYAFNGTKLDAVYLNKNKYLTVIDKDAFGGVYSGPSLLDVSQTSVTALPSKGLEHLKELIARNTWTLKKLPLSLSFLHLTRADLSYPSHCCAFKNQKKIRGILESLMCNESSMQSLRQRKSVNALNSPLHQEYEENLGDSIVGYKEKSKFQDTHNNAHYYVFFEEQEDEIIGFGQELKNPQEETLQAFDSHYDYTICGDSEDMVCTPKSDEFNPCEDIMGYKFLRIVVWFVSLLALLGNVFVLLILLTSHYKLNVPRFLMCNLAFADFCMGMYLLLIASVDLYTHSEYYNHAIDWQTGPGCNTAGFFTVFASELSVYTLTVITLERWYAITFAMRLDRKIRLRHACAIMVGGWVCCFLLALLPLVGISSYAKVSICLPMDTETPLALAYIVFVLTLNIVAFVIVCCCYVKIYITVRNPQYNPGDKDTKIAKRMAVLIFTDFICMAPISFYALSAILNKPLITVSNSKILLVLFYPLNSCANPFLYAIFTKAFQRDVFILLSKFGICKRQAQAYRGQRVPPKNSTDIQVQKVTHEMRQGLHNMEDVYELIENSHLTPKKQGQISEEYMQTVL
#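 HEK 293 cells stably expressing TSHR and a cAMP-gated CNG channel; parental CNG-only cells as counterscreen. Cells preloaded 60 min with membrane potential dye plus 100 uM RO 20-1724, then compound 30 min; fluorescence read at 590 nm.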
# Peg3 imprint: inducers of genomic imprint erasure in mouse ES cells; mouse ES Peg3-LacZ reporter, beta-gal luminescence, 40 h; Potency, µM (titrated, usually from 60.7 µM), for the others: at the top dose activity change, positive = activation, actives largely listed as activators; 0.02% of 110,000 active; AID 1948
#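 Gelatin-coated wells received 300 freshly trypsinized female ES cells with a Peg3LacZ-Neo reporter on the maternal allele, then incubated 40 hours at 37C. BetaGlo was added for 5 minutes at room temperature before a single luminescence read.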
# HEK293 cAMP cs: counter-screen for TSHR agonists: cAMP increase in parental HEK293 | Potency, µM (series often up to 57.1 µM), without a hit: at the top dose activation, usual class: activators | parental HEK293 CNG cAMP sensor, membrane potential fluorescence | 2.5% of 73,000 active; further: % of control where 0% means no effect; nearly all actives have a fitted effect of over 55% in size
#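 Parental HEK 293 cells stably expressing a cAMP-gated CNG channel were loaded with membrane potential dye containing 100 uM RO 20-1724 for 60 min. Compound added for 30 min; depolarization read as fluorescence intensity at 590 nm.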
# Active calls of the source: *; ? = inconclusive; · = no result given; [ ] = remark or other dose. This excerpt belongs to a sample that is enriched for hits. Unless noted, the call rests on the fitted dose curve; in most records, active means well fitted activation curve with a large enough effect; inconclusive means small, poorly fitted or top-dose-only effect; inactive means no such curve, though single readings can be large or run the other way. Potency means the concentration at half of the fitted maximal effect.
SMILES,TSHR ag,Peg3 imprint,HEK293 cAMP cs
CC1CCc2c(nc3ncnn3c2N2CCN(c3ccccc3)CC2)C1 (centres undefined),?,-3%,25µM*
Clc1c(CSc2nc3ccccc3o2)nc2ccccn12,?,-43%,?
Cc1ccc(NC(=O)CN2C(=O)CCc3cc(S(=O)(=O)N4CCOCC4)ccc32)c(C)c1,·,-8%[10.9 µM],·
Oc1ccccc1C(Sc1nc2ccccc2s1)Sc1nc2ccccc2s1,6%[11.4 µM],-4%[10.9 µM],-2%[11.4 µM]
COc1cccc(OC)c1OCCNC[C@@H]1COc2ccccc2O1,?,-15%,32µM*
c1ccc(Nc2ncnc3ccc(-c4cccnc4)cc23)cc1,5%,-9%,5%
CN1c2ccccc2C(C)(C)C12CCCC(=O)N2 (centres undefined),-3%,-8%,3%
Cc1cc(-n2c(C)cc(C(=O)CSc3nnc4sc5ccccc5n34)c2C)no1,5%,-10%,2%
Cc1ccc(-n2c(=O)c3c(cnn3C)n(CC(=O)Nc3cccc(C)c3)c2=O)cc1,·,23%[10.9 µM],·
CCn1c(Oc2ccc(F)cc2F)nc2c1c(=O)n(C)c(=O)n2C,·,-8%[10.9 µM],·
COc1ccc(N2CCN(C(=O)c3ccc(-c4nc(COc5ccccc5)c(C)o4)cc3)CC2)cc1,·,1%[10.9 µM],·
COc1ccc(-c2nc3cnc(OC)nc3n(C[C@H]3CCCO3)c2=O)cc1,?,3%,20µM*
COc1ccc(-c2ccc3c(n2)CCCN3C[C@H](O)CN2CCCc3nc(-c4ccc(Br)cc4)ccc32)cc1,-7%[11.4 µM],·,-12%[11.4 µM]
CN(Cc1ccccc1)Cc1nc2c(c(=O)n(C)c(=O)n2C)n1CCc1ccccc1,?,-10%,13µM*
CN(C)C(=O)c1ccc(-c2ccc3ncnc(N(C)C)c3c2)cc1,9%,-7%,6%
Cc1ccccc1CNc1ncnc2c1ncn2[C@@H]1O[C@@H](CO)[C@H](O)[C@@H]1O,?,·,7.9µM*
COCCCNC(=O)CSc1nc2ccccc2c(=O)n1Cc1ccco1,·,3%[10.9 µM],·
COCCn1c(SCC(=O)N2CCC(C)CC2)nc2ccccc2c1=O,?,-15%,20µM*
COc1cc(Br)c(C2CC(=O)Nc3cc(OC)c(OC)c(OC)c32)cc1OC (centres undefined),·,-6%[10.9 µM],·
CCOc1ccc(NC(=O)c2cc3sc(Cl)cc3n2CC)cc1,·,-7%[10.9 µM],·
CCC(=O)N1CCc2cc(S(=O)(=O)NC(Cc3ccccc3)C(=O)Nc3cccc(OC)c3)ccc21 (centres undefined),·,-4%[10.9 µM],·
c1ccc(-c2nnc3sc(-c4ccncc4)nn23)cc1,-1%,-11%,-6%
CCNC(=O)C1CC(=O)N(Cc2ccc(F)cc2)C(=Nc2ccc(OC)cc2)S1 (centres undefined),17%,-14%,1%
COc1ccccc1C1C=C(c2ccc(C(C)C)cc2)Nc2nnnn21 (centres undefined),·,-12%[10.9 µM],·
CCS(=O)(=O)N1CCc2cc(C(=O)NCc3ccc(Cl)cc3)ccc21,·,-11%[10.9 µM],·
SMILES,TSHR ag,Peg3 imprint,HEK293 cAMP cs
CCCn1c(-c2ccc(F)cc2)nc2c(N3CCN(C)CC3)nc(C)nc21,?,-12%,16µM*
COc1cccc(-c2nc(NCc3cccnc3)c3ccccc3n2)c1,32µM*,-9%,11%
Cc1cc(C)c2sc(NC(=O)c3ccc(S(=O)(=O)N4CCOCC4)cc3)nc2c1,·,-12%[10.9 µM],·
O=C(Oc1ccccc1)N1CCC2(CCCN(c3ncccn3)C2)CC1,?,·,20µM*
COc1ccc(NS(=O)(=O)c2cnc(N)nc2)cc1Cl,·,-2%[10.9 µM],·
c1ccc(CSc2nnc(-c3ccncc3)o2)cc1,6%,-13%,9%
COc1ccc(OC)c(S(=O)(=O)n2ccnc2)c1,2%,-5%,7%
COc1ccccc1C(=O)N1CCN(c2cccc(Cl)c2)CC1,?,-22%,?
O=C(Nc1sc2c(c1C(=O)NC1CCCCC1)CCC2)c1ccco1,16µM*,-8%,24%
COc1ccc2[nH]c(=O)c(CN(Cc3ccco3)Cc3nnnn3Cc3ccccc3)cc2c1,11%,5%,-8%
Cc1occc1-c1nnc(SCC(=O)Nc2ccc(F)cc2)n1Cc1ccccc1,?,-12%,?
COCC(C)n1c(C)cc(C(=O)COC(=O)c2c(C)nn(-c3ccccc3)c2C)c1C (centres undefined),?,-34%,?
COc1ccc(NC(=O)CSc2nnc(Cc3cccn3C)n2CCc2ccccc2)c(OC)c1,?,-14%,?
COc1ccc(CNc2nc3c(S(=O)(=O)c4ccccc4)nnn3c3ccc(Cl)cc23)cc1,·,-13%[10.9 µM],·
O=C(Cc1ccccc1)N1CCCC(c2nc(-c3cccs3)no2)C1 (centres undefined),?,-8%,?
CCCn1c(CN2CCN(c3ccc(OC)cc3)CC2)nc2c1c(=O)[nH]c(=O)n2C,·,-14%[10.9 µM],·
Cc1ccc(-n2nnc(-c3nc(-c4cccs4)no3)c2N)cc1C,·,-11%[10.9 µM],·
NCCC[C@@H](CC(=O)N[C@@H]1CCCC[C@H]1C(=O)N[C@H](CC(=O)N[C@@H](CCC(=O)O)CC(=O)O)Cc1ccccc1)NC(=O)C[C@H](Cc1ccccc1)NC(=O)[C@@H]1CNCC[C@H]1N,5%,·,5%
Cc1cc(C)c2nc3c(c([C@H](O)C4CCCCN4)c2c1)CC/C3=C/c1ccc(Cl)cc1 (some centres undefined),·,-15%[10.9 µM],·
Cn1ncc(C#N)c1/N=C/N(Cc1ccccc1)Cc1ccccc1,?,-11%,16µM*
COC(=O)c1cn(C(=O)c2ccco2)c2ccccc12,3%,-6%,-2%
COc1cccc(-c2nnc(SCC(=O)OC(C)C)n2Cc2ccco2)c1,?,-14%,16µM*
O=C1C=CC2(OCCCO2)C(Br)=C1,-4%[11.4 µM],·,-3%[11.4 µM]
Cc1nc2cncnc2n(Cc2ccc(F)cc2)c1=O,3%,-5%,12%
O=C(COc1ccc(Cl)cc1)Nc1nc(-c2cccs2)cs1,?,-9%,25µM*
SMILES,TSHR ag,Peg3 imprint,HEK293 cAMP cs
Cc1ccc(-n2nc(C)c(C3C(C#N)=C(N)OC4=C3C(=O)CC(C)(C)C4)c2Cl)cc1 (centres undefined),?,-13%,25µM*
COc1cc(OC)cc(C(=O)N(Cc2nc(-c3cccc(C)c3)no2)C(C)C)c1,?,-24%,32µM*
O=C(c1ccco1)N1CCCC(c2nc(-c3ccc(S(=O)(=O)NCc4ccccc4)cc3)no2)C1 (centres undefined),?,-20%,25µM*
Brc1cc2c(cc1Cn1c(-c3cncs3)nc3ccccc31)OCO2,?,-8%,7.9µM*
CCCN(c1ccc(C(C)C)cc1)S(=O)(=O)c1ccc2c(c1)n(C)c(=O)c(=O)n2C,·,15%[10.9 µM],·
Cc1cc(C)n2nc(NCc3cccc(Br)c3)nc2n1,1µM*,-14%,1%
Cc1ccc(-n2nc(C)c3c(C)cc(=O)n(CC(=O)NCc4ccc(OC(C)C)cc4)c32)cc1,·,16%[10.9 µM],·
Clc1ccc(OCc2nn3c(C4CCCCC4)nnc3s2)c(Cl)c1,?,-25%,32µM*
Cc1nc2nc[nH]n2c(=O)c1NS(=O)(=O)c1ccc(Br)cc1,·,19%[10.9 µM],·
COc1ccc(CNC(=O)Cn2c(=O)n3nc(-c4cccc(F)c4)nc3c3ccccc32)cc1OC,·,-4%[10.9 µM],·
